According to PubChem BioAssay (NCI):
Compounds without any hit were thinned out: in the full panel of roughly 83,000, 20% have a hit.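 The endpoint reported here, percent growth, reads 100 for growth as untreated, 0 for no net growth and -100 for all cells dead.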 Calls of active or inactive are those of the source. How the source made its calls: active means growth percent below 10; inactive means the rest.

Columns and labels:
Assay in all cases: NCI-60 one-dose screen, 48 h (100 = growth as untreated, 0 = no growth, -100 = all killed)
Conditions in all cases: 10 µM unless noted
[1] = tested on: SR leukemia
[2] = tested on: RPMI-8226 leukemia
[3] = tested on: OVCAR-8 ovarian
[4] = tested on: OVCAR-5 ovarian
[5] = tested on: OVCAR-4 ovarian
[6] = tested on: SK-OV-3 ovarian
[7] = tested on: IGROV1 ovarian
[8] = tested on: OVCAR-3 ovarian
[9] = tested on: HS 578T breast
[10] = tested on: NCI/ADR-RES ovarian
[11] = tested on: BT-549 breast
[12] = tested on: MDA-MB-435 melanoma
[13] = tested on: SW-620 colon
[14] = tested on: MCF7 breast
[15] = tested on: HCT-116 colon
[16] = tested on: HCC-2998 colon
[17] = tested on: KM12 colon
[18] = tested on: T-47D breast

Measured: growth

O=c1oc2ccccc2cc1-c1cc(-c2ccc(-c3cc(-c4cc5ccccc5oc4=O)nc(-c4cc5ccccc5oc4=O)c3)cc2)cc(-c2cc3ccccc3oc2=O)n1
inactive: [1] 93.7% | [2] 98.2% | [3] 103% | [4] 119% | [5] 100% | [6] 94.3% | [7] 105% | [8] 110% | [9] 104% | [10] 108% | [11] 106% | [12] 114% | [13] 110% | [14] 68.6% | [15] 97% | [16] 110% | [17] 103%

COc1ccc(-c2cnc(-c3ccncc3-c3cccc(OC)c3)o2)cc1
active: [2] 8.95% | [6] -5.44% | [8] -13.1% | [15] 4.92% | [17] -28.6%
inactive: [1] 10.2% | [3] 26% | [4] 57.4% | [5] 37.6% | [7] 37.1% | [9] 53.3% | [10] 10.1% | [11] 37.1% | [13] 22.5% | [14] 16.4% | [16] 17.3%

COc1cc2ncnc(Nc3ccc(S(=O)(=O)Nc4nccs4)cc3)c2cc1OCCCN1CCOCC1
inactive: [1] 108% | [2] 106% | [3] 103% | [4] 106% | [5] 107% | [6] 96.2% | [7] 106% | [8] 101% | [9] 99.9% | [10] 102% | [11] 119% | [12] 101% | [13] 103% | [14] 105% | [15] 100% | [16] 104% | [17] 101%

CCN(CC)CCNC(=O)C(F)(F)C(F)(F)C(F)(F)F
inactive: [1] 106% | [2] 107% | [3] 114% | [4] 99.2% | [5] 112% | [6] 101% | [7] 138% | [8] 109% | [9] 96.7% | [10] 113% | [11] 98.7% | [12] 109% | [13] 104% | [15] 96.2% | [16] 105% | [17] 101%

Cc1ccc(C(CN(C)C)C(=O)c2ccccc2)cc1 (stereo not given)
active: [1] -29.2% | [2] -41% | [8] -8.33% | [13] -53.8% | [14] -0.801% | [15] -86.4%
inactive: [3] 14.5% | [4] 65.9% | [5] 33.2% | [6] 97.6% | [7] 88.9% | [9] 83.5% | [10] 49.7% | [12] 18.2% | [17] 33.9%

CCCCCCCC/C=C\CCCCCCCC(=O)OCCCCCC
inactive: [1] 105% | [2] 104% | [3] 100% | [4] 117% | [5] 113% | [6] 99.3% | [7] 108% | [8] 113% | [9] 105% | [18] 102% | [11] 114% | [12] 101% | [13] 106% | [14] 105% | [15] 100% | [16] 107% | [17] 102%

CN1C2CCC1/C(=C\c1ccc(Cl)cc1)C(=O)/C2=C/c1ccc(Cl)cc1
inactive: [1] 24.5% | [2] 20.2% | [4] 102% | [5] 63.5% | [6] 93.4% | [7] 68.8% | [8] 46% | [9] 75.5% | [10] 43.7% | [11] 70.6% | [12] 63.9% | [13] 57.5% | [14] 22.7% | [16] 112% | [17] 54.3%
active: [3] -27.1%

CN(C)CC(=O)c1ccc2cc(Br)c3ccccc3c2c1
inactive: [1] 13.4% | [2] 46.9% | [3] 57.9% | [4] 83.7% | [5] 72.2% | [6] 69.7% | [7] 38.5% | [8] 85.8% | [9] 55.4% | [10] 72.8% | [11] 60.2% | [12] 83.6% | [13] 54.7% | [14] 63.6% | [15] 49.3% | [17] 63.7%
